Common to all, as to assay: DAPPL (digital affinity profiling via proximity ligation, sequencing); 10 mM Tris-HCl pH 7.5, 50 mM NaCl, 1 mM DTT, 4% glycerol, room temperature, 30 min; GST-TFs on glutathione beads, 16-mer random dsDNA library, 0.1% formaldehyde crosslink after washing; high values mean tight binding
For assay [1], the target named is T1, FEV (Homo sapiens, UniProt Q99581 1-238).
T1 sequence: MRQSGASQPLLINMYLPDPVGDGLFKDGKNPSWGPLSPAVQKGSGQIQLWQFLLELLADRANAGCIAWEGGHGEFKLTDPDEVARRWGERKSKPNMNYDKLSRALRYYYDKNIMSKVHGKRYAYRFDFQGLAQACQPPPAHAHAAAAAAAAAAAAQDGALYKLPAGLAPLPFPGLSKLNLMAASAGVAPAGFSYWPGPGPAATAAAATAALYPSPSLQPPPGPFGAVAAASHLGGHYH
The conditions noted are these: protein: recombinant; tags: N-terminal GST; dsDNA, one strand shown. An outline of the steps:
(§1)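 Human transcription factors carrying a GST fusion were produced in yeast, bound to glutathione beads, tagged with DNA barcodes and pooled together with a tag-only sample. Each pool was held with 200 nmole of a random double-stranded 16-mer DNA library in Tris/NaCl/DTT/glycerol buffer for 30 min at room temperature, then washed, crosslinked in 0.1% formaldehyde, proximity-ligated with BsaI/T4 ligase (1 h, 37 °C), PCR-amplified and sequenced on an Illumina NextSeq500. Binding signal is the read frequency of each hexamer for a given factor divided by its frequency in the tag-only sample.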

In assay [2] the target is ETV5 (Homo sapiens, UniProt P41161 1-510). The settings on record: protein: recombinant; tags: N-terminal GST; dsDNA, one strand shown. An outline of the steps:
as §1

The target in assay [3] is HSF1 (Homo sapiens, UniProt Q00613 1-529). The conditions noted are these: protein: recombinant; tags: N-terminal GST; chain copies: 3; dsDNA, one strand shown. The method in brief: as §1
HSF1, sequence (Q00613 whole entry): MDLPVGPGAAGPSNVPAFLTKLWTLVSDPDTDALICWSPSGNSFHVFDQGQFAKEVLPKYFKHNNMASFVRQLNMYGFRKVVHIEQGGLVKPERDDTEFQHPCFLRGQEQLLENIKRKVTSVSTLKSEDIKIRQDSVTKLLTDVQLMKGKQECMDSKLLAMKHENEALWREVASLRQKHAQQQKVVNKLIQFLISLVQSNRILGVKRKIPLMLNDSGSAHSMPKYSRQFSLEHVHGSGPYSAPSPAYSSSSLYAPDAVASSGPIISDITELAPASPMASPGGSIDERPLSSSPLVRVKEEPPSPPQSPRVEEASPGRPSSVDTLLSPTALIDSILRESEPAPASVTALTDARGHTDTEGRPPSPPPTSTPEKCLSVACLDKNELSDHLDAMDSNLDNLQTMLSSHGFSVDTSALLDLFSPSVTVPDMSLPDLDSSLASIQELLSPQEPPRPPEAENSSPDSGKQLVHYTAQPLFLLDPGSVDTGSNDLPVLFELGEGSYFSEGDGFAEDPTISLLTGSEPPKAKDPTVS
Assay [4] has as its target T2, SPIC (Homo sapiens, UniProt Q8N5J4 1-248).
T2 sequence: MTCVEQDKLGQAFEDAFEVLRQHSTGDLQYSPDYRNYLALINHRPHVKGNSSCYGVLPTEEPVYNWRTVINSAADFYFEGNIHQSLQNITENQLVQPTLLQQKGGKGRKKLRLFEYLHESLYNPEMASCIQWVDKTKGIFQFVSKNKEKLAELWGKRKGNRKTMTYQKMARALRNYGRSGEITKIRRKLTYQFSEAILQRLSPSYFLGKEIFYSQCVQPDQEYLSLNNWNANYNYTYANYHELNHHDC
The settings on record: protein: recombinant; tags: N-terminal GST; dsDNA, one strand shown. An outline of the steps: as §1

For assay [5], the target named is ELF4 (Homo sapiens, UniProt Q99607 1-663). The conditions noted are these: protein: recombinant; tags: N-terminal GST; dsDNA, one strand shown. An outline of the steps: as §1
ELF4, sequence (Q99607 whole entry): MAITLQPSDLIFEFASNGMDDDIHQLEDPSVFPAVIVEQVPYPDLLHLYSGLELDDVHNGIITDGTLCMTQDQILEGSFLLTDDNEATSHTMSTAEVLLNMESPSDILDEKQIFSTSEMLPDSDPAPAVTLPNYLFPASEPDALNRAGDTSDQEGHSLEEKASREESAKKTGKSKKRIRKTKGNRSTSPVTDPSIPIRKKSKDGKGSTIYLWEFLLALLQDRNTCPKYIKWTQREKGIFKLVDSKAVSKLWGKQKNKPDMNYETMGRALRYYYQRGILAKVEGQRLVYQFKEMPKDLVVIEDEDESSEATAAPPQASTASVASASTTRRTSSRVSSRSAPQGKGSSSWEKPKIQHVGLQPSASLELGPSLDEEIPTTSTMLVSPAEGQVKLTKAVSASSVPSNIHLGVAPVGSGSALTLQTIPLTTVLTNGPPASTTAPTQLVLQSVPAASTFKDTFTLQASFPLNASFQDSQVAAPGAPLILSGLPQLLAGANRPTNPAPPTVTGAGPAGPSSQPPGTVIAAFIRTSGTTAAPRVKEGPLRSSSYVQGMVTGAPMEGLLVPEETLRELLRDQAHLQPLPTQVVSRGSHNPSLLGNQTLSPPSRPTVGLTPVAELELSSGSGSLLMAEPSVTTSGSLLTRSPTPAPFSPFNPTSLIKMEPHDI
For assay [6], the target named is T3, ELK4 (Homo sapiens, UniProt P28324-2 1-405).
T3 sequence: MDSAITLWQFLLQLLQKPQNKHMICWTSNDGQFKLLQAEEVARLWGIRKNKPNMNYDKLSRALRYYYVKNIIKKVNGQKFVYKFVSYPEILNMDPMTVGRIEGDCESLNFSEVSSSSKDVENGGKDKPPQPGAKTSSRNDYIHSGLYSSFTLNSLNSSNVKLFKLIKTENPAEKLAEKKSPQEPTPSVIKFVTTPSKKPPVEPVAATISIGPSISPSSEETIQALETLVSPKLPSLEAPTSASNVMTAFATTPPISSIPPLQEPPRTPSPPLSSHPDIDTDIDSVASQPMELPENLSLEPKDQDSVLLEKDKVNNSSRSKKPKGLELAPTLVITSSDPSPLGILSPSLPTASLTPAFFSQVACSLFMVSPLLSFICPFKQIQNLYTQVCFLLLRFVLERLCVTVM
The conditions noted are these: protein: recombinant; tags: N-terminal GST; dsDNA, one strand shown. The method in brief: as §1

Assay [7] deals with T4, ETV2 (Homo sapiens, UniProt O00321 1-342).
T4 sequence: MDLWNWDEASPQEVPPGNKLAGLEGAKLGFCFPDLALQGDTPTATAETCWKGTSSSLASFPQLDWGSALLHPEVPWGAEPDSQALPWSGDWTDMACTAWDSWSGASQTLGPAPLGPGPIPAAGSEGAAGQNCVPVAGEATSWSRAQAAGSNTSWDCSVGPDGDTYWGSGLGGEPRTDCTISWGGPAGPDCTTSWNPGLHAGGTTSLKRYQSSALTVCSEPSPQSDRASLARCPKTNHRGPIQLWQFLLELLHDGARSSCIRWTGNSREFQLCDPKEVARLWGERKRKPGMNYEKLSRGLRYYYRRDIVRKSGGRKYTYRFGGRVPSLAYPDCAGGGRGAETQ
The settings on record: protein: recombinant; tags: N-terminal GST; dsDNA, one strand shown. The method in brief: as §1

The target in assay [8] is T5, ELF3 (Homo sapiens, UniProt P78545 1-371).
T5 sequence: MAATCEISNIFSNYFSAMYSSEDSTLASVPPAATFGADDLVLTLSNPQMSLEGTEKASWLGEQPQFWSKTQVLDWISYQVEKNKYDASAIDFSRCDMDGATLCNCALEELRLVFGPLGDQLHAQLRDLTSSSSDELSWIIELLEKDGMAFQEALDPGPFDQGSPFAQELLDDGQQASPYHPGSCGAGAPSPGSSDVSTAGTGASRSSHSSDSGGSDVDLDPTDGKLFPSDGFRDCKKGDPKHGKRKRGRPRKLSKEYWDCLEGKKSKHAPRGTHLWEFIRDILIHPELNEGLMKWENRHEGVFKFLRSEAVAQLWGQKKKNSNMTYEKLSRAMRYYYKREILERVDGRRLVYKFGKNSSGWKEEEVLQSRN
The settings on record: protein: recombinant; tags: N-terminal GST; dsDNA, one strand shown. The method in brief: as §1

Assay [9] addresses CRX (Homo sapiens, UniProt O43186 1-299). The settings on record: protein: recombinant; tags: N-terminal GST; dsDNA, one strand shown. The method in brief:
as §1

In assay [10] the target is ETV1 (Homo sapiens, UniProt P50549 1-477). The conditions noted are these: protein: recombinant; tags: N-terminal GST; dsDNA, one strand shown. The method in brief: as §1
ETV1, sequence (P50549 whole entry): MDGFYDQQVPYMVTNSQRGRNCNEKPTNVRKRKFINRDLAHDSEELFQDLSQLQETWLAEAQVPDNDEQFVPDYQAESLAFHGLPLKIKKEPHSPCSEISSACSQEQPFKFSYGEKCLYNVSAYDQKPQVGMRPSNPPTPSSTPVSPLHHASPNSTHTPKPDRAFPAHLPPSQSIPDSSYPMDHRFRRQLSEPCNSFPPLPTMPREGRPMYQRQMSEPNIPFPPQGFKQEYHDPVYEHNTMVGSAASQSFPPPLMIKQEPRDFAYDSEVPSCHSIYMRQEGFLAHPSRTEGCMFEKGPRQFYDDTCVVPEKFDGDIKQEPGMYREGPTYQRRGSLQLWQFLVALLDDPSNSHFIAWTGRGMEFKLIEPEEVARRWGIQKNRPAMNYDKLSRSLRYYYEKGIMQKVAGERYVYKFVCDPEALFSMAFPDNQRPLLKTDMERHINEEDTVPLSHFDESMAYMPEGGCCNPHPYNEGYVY
Assay [11] concerns the target T6, ERF (Homo sapiens, UniProt P50548 1-548).
T6 sequence: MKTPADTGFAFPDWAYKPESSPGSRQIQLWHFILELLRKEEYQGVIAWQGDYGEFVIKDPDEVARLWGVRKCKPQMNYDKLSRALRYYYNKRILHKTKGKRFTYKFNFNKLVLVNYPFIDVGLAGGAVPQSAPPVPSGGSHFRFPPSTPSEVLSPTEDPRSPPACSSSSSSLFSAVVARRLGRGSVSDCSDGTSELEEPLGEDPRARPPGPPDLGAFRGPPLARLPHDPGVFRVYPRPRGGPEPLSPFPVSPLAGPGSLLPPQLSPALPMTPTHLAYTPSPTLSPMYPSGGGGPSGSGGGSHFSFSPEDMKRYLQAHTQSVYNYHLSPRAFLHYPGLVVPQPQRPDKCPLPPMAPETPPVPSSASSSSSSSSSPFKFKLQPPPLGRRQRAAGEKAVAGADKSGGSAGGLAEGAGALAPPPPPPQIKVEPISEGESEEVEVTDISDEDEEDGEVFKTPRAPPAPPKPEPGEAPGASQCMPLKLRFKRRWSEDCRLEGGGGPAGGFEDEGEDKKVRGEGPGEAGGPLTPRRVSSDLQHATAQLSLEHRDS
The settings on record: protein: recombinant; tags: N-terminal GST; dsDNA, one strand shown. The method in brief: as §1

The target in assay [12] is T7, ETV3L (Homo sapiens, UniProt Q6ZN32 1-361).
T7 sequence: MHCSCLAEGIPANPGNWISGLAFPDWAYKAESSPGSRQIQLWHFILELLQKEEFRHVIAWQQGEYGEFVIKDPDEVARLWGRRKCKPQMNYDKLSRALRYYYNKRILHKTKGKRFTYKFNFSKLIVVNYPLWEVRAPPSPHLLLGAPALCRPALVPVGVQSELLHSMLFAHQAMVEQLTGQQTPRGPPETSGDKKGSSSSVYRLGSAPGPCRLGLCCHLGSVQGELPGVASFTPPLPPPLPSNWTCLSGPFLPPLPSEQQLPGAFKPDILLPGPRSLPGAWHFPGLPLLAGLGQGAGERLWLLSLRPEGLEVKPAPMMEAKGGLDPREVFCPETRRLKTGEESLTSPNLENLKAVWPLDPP
The conditions noted are these: protein: recombinant; tags: N-terminal GST; dsDNA, one strand shown. An outline of the steps: as §1

Assay [13] deals with T8, ETS2 (Homo sapiens, UniProt P15036 1-469).
T8 sequence: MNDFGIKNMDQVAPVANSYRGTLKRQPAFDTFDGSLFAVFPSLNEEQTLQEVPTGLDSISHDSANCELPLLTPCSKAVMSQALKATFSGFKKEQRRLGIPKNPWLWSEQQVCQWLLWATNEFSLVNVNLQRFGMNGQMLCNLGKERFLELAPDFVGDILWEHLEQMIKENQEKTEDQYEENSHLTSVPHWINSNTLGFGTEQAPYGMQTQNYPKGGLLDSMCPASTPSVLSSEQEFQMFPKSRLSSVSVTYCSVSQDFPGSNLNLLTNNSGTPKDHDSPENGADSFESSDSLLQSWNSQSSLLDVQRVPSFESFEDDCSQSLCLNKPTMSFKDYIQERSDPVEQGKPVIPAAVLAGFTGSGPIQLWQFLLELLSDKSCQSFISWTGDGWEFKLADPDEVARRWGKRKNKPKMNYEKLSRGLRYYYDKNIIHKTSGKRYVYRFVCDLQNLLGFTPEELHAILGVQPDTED
The conditions noted are these: protein: recombinant; tags: N-terminal GST; dsDNA, one strand shown. The method in brief:
as §1

For assay [14], the target named is T9, SPDEF (Homo sapiens, UniProt O95238 1-335).
T9 sequence: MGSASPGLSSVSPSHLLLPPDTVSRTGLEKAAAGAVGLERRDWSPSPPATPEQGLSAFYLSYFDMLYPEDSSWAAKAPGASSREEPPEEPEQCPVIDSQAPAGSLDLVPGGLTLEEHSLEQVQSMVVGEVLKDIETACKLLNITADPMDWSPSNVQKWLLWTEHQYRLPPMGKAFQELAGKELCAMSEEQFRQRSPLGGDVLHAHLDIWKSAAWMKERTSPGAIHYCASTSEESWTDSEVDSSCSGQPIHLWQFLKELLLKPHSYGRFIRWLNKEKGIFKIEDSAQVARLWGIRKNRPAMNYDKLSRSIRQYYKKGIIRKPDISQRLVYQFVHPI
The conditions noted are these: protein: recombinant; tags: N-terminal GST; dsDNA, one strand shown. An outline of the steps: as §1

The target of assay [15] is T10, ETV7 (Homo sapiens, UniProt Q9Y603 1-341).
T10 sequence: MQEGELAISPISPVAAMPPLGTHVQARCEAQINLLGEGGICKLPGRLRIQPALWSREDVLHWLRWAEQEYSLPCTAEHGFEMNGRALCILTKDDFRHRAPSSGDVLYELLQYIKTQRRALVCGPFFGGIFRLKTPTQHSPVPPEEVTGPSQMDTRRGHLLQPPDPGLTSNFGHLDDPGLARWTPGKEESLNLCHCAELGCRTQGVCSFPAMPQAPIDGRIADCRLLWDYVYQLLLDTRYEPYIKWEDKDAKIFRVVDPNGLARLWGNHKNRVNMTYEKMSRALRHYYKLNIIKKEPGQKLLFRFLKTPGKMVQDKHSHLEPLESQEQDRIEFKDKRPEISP
The conditions noted are these: protein: recombinant; tags: N-terminal GST; dsDNA, one strand shown. The method in brief: as §1

Assay [16] addresses T11, ELF5 (Homo sapiens, UniProt Q9UKW6-2 1-255).
T11 sequence: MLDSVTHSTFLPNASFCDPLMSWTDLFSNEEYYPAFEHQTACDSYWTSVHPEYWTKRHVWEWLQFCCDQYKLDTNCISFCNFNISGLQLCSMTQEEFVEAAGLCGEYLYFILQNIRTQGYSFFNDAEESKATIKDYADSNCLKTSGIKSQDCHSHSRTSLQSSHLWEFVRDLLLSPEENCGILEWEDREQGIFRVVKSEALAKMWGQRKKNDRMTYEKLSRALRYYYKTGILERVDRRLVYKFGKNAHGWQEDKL
The conditions noted are these: protein: recombinant; tags: N-terminal GST; dsDNA, one strand shown. An outline of the steps: as §1

The target of assay [17] is T12, ETV3 (Homo sapiens, UniProt P41162-2 1-143).
T12 sequence: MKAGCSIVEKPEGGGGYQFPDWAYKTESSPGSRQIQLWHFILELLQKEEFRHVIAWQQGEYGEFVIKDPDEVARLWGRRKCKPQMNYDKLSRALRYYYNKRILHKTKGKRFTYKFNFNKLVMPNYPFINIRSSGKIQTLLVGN
The conditions noted are these: protein: recombinant; tags: N-terminal GST; dsDNA, one strand shown. An outline of the steps: as §1

In assay [18] the target is ETV6 (Homo sapiens, UniProt P41212 1-452). The conditions noted are these: protein: recombinant; tags: N-terminal GST; dsDNA, one strand shown. The method in brief: as §1
ETV6, sequence (P41212 whole entry): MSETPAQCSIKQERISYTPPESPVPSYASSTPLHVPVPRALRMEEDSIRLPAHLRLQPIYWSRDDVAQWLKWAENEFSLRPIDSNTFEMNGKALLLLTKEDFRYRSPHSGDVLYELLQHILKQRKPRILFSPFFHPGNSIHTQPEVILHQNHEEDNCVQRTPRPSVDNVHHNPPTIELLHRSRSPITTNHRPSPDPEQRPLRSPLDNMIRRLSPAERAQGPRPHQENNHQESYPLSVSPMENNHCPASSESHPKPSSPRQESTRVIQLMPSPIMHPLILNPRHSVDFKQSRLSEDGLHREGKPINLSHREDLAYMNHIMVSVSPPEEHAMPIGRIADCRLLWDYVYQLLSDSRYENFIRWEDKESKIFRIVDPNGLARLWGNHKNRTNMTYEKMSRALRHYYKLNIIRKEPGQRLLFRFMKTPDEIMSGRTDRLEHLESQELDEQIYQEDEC

CRX, sequence (O43186 whole entry): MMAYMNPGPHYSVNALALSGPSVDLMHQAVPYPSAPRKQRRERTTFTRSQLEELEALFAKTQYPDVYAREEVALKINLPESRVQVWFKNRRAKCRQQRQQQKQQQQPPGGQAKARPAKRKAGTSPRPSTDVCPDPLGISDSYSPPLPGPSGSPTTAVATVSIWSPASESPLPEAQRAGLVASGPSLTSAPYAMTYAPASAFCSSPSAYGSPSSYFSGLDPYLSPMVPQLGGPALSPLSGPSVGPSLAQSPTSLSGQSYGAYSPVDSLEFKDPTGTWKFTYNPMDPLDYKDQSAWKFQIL
ETV5, sequence (P41161 whole entry): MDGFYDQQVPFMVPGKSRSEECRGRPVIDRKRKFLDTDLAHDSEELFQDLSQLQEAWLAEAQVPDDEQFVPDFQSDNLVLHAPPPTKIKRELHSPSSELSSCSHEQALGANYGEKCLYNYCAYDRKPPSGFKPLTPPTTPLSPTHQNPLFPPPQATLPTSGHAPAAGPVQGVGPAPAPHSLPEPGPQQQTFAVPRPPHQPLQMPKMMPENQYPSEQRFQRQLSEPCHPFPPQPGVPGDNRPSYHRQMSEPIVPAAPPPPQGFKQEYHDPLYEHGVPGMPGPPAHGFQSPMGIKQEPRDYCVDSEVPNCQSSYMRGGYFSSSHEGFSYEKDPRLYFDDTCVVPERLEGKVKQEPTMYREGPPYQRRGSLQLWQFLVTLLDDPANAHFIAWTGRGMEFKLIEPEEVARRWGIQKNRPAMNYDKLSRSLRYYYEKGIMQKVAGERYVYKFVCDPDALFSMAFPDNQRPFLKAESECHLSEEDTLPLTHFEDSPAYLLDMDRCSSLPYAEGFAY

Consider ACTTTC, for which the binding signal in assay [1] is 1.49 fold enrichment (6-mer frequency, TF over GST control); in [2] it was 1.65 fold enrichment (6-mer frequency, TF over GST control); in assay [3] it was 2.49 fold enrichment (6-mer frequency, TF over GST control); in [4], 1.6 fold enrichment (6-mer frequency, TF over GST control); in [5], 1.53 fold enrichment (6-mer frequency, TF over GST control); in assay [6], 1.86 fold enrichment (6-mer frequency, TF over GST control). Also, the binding signal in assay [7] was 1.62 fold enrichment (6-mer frequency, TF over GST control); in assay [8] it was 1.6 fold enrichment (6-mer frequency, TF over GST control); in [9], 1.63 fold enrichment (6-mer frequency, TF over GST control); in assay [10], 1.7 fold enrichment (6-mer frequency, TF over GST control); in assay [11], 1.63 fold enrichment (6-mer frequency, TF over GST control); in assay [12], 1.59 fold enrichment (6-mer frequency, TF over GST control). The binding signal in assay [13] was 1.6 fold enrichment (6-mer frequency, TF over GST control); in assay [14], 1.51 fold enrichment (6-mer frequency, TF over GST control); in [15], 1.51 fold enrichment (6-mer frequency, TF over GST control); in assay [16], 1.74 fold enrichment (6-mer frequency, TF over GST control); in [17], 1.63 fold enrichment (6-mer frequency, TF over GST control); in assay [18] it was 1.57 fold enrichment (6-mer frequency, TF over GST control).
